PubChem BioAssay AID1508600 (Functional Genomics Laboratory (NCATS/FGL), 2020)
Among all 53,000 sequences or so, about 3,700 (7%) were called active.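 Rule for the calls: active = gene knockdowns whose robust z-score for IL-1 alpha signal is at least 2 or at most -2, so actives lie on both sides; inactive = the rest.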 Shown is part of a subset that was picked to be rich in actives.

Assay: Components of the Cytosolic LPS Sensing Pathway: Gene Identification via Genome-wide siRNA Screen;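 note: robust z of the log signal after scaling to non-targeting control siRNA wells of the plate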
Conditions: RAW264.7 macrophages, IL-1a HTRF, actives lie on both sides, screened at 100 nM (by protocol), cells primed 5 h with Pam3CSK4 first
Method in brief: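 Knockdown: 100 nM siRNA, 48h, RAW264.7. Stimulation: Pam3CSK4 5 h, then LipidA via TransIT-TKO 24 h. Output: supernatant IL-1a HTRF, negative-control-normalized, log robust z-score; viability by CellTiter-Glo.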

Sequence | z-score
GGAGAACAGACACAGGGUGTT against Dlgap5 | -0.284 (inactive)
GGUUGUGAGCUAACAAUGGTT against B430209F14Rik | 1.25 (inactive)
GGACAACAUAUUCUGAUAATT against Stmnd1 | 1.68 (inactive)
GGCUACUUCUGUACUAGGATT against Gclc | -1.05 (inactive)
CGAGCACUAUUUUGGAUUATT against Usp12 | 0.0102 (inactive)
GGGCCAUUUUAGGUCCUUUTT against Rbm7 | 0.112 (inactive)
CCAUCUACAAGUGUCCUUATT against Zfp276 | -0.632 (inactive)
GGUCCUACUAUAACCUGCGTT against Gdf3 | -0.103 (inactive)
GCUCUCUCUCAUUGAUCUCTT against Olfr697 | -1.63 (inactive)
GGAGUGAAAUAUGGAGUUGTT against Dhrs7b | 0.787 (inactive)
CCUAUAGCAGUGGUUUUCATT against Ece2 | 2.22 (active)
GGGCUUCAGAAAAUCCAGGTT against Dclre1a | -0.447 (inactive)
GGCAGAAAGCAGAAACAGUTT against Mok | -0.901 (inactive)
CCAUCAAUUGGAAAUCUUUTT against Tnn | -1.01 (inactive)
GCUAAUUCCAAGAAAGAAGTT against Lifr | -0.326 (inactive)
CCUUUACACGUAAAAGAAGTT against Zfp445 | -0.194 (inactive)
GGACAAUCCGAACAUCAAATT against Sval1 | -0.403 (inactive)
GGAAGACAGGCAUAAAAAATT against Slc41a2 | -1.38 (inactive)
GGUGAUGGUCCAGAUUAACTT against Plpbp | -0.0895 (inactive)
GGUGGCAGUCACCAUUCUUTT against Il17rd | -0.364 (inactive)
CCCUAUUUGUCAGCGGUCUTT against Rbpms | -1.94 (inactive)
GGAAACAGAGCAAGGAAAATT against Gas7 | 0.613 (inactive)

Sequence | z-score
GGAAUGGACAAAAUGAUUCTT against Cct4 | 1.53 (inactive)
GGAUAUGCACUGUUUUCAATT against Nudt16 | 2.28 (active)
GGACUUGAACUGAAAAGUUTT against D830013H23Rik | 1.01 (inactive)
CCUACAAGAACGAAGAUUUTT against Pla2g4d | -1.67 (inactive)
GGCAGUUAUCUCCUAAUGCTT against Zfp934 | -0.383 (inactive)
GGCCAGAACUUAAAUUUUCTT against Nbr1 | 0.658 (inactive)
GCGAUUUAUUGCCAAGCCCTT against Cers5 | 0.596 (inactive)
GGAUGUCCAGAUGUAAAUATT against Vps16 | -0.974 (inactive)
AUCGUGUUUGCUGUAUUUGTT against Olfr1258 | 0.33 (inactive)
GGCCAAAGUGGUGUGUUUCTT against Mta1 | 2.46 (active)
GGAGAGAAAAAAGUCUCUCTT against Olfr66 | 2.55 (active)
GCCAUUGCUAGUAAUUCUUTT against Vkorc1l1 | 0.444 (inactive)
GGAGGCUAUUACUGUUUAUTT against Fam107b | 0.601 (inactive)
GGUCAAGAAUGUAGCUGAUTT against Atp6v0d1 | -1.87 (inactive)
GCUUCAAAACAAACCCUUGTT against Parp11 | -1.58 (inactive)
GCAUUUUUCGUUAGGAAAATT against Esco2 | 3.13 (active)
GGUCAAGGAGAUCACCUUCTT against Comp | -1.27 (inactive)
GGUGGUACGCAAUCAAAAGTT against Galnt17 | 2.46 (active)
GGACUUAAAACAGAAAGCATT against Haus1 | -2.79 (active)
GCUAUUGAGAAACCACUUATT against Rasef | -0.276 (inactive)
GGAUGAGAGUAAGAUCUCGTT against Vipr2 | -0.296 (inactive)
GCGAUCAAAAUUGUGUCACTT against Minar2 | -0.776 (inactive)

Sequence | z-score
GGAGUAGUAGCUGAAUUUGTT against Abcc3 | 0.317 (inactive)
GGGUGCAUAAGCAAGCUGUTT against Nkiras2 | -0.992 (inactive)
GGACCAUGUUAGAGCAUGCTT against Traf2 | -2.36 (active)
GCGAGCUUUAACCUUUCCATT against Olfr1028 | -2.49 (active)
GGGAUAAGACAGGAGACUUTT against Slc16a11 | 0.227 (inactive)
GGAGAUGAUACAUAAUCUATT against Psmd12 | -0.0292 (inactive)
GCUACCCAUGAGCUUUCGATT against S100a3 | 0.495 (inactive)
GGUUCAGACCAUCUUGGAATT against Bag3 | -0.936 (inactive)
GGAAACGAUGACAUUUCAATT against Pnrc2 | 0.0147 (inactive)
GGAGGAAUUCAUUAGAAACTT against Psmc1 | -2.04 (active)
GGAACUUUUUAAGAUGCGUTT against Ranbp1 | -0.36 (inactive)
GGCUUUUGAAAAGUUCACATT against Rnf32 | -2.05 (active)
UGCGAGCUCACUGAUGUACTT against Adam34l | -1.69 (inactive)
GGGUGGUGGCAUUAAACUUTT against Stk36 | 1.75 (inactive)
GGAGGUGGAACAAAUAUUUTT against Emc6 | 0.361 (inactive)
CCGUGUAAGGUGUGGAGUGTT against Mcat | -2.27 (active)
GUUACUACAACAGCUACUATT against Krtap19-4 | -2.37 (active)
CCGCUGAAAAUGGAAGUUATT against Mrgprb4 | -2.21 (active)
GGACUUACUUCCCAUUUCGTT against Gdpd3 | 0.297 (inactive)
CCAUAUGAUAAGCAUAAGCTT against Zfp449 | 0.149 (inactive)
GGGAUCCUCUUGACAUUCCTT against Epdr1 | 3.87 (active)
GGACAGCGACAAGAUUCCGTT against Sox4 | -0.714 (inactive)

Sequence | z-score
CCAAAUCGCUUCACAUAAUTT against Atp6v1g2 | -1.1 (inactive)
GCGGUCAACUGGAAACUAATT against Dnaja3 | 0.735 (inactive)
GGAGACAUUCCUGAAAGCUTT against Ankrd2 | -2.09 (active)
GGGAAUGCUUAUGUAGGCATT against Aldh3b1 | -1.03 (inactive)
GGUUGUGAUGUGGUGGUCATT against Mdh2 | 1.3 (inactive)
GGUUCAAUGCUCCCUUCGATT against Ghrl | 0.712 (inactive)
CGGUUUCACGAAUUCCUCCTT against Scaper | -2.16 (active)
CCGUACGAUGAUAAUACCATT against Clec4a3 | 2.29 (active)
GUUUAUGGCCUCCUGUUGCTT against Gpbar1 | -0.773 (inactive)
GGAUAACGUAAUGAAGAUCTT against Fgfr1 | -0.866 (inactive)
GGUGCUAUGUGCGUUUGAUTT against 9830107B12Rik | 1.97 (inactive)
CCCAGUUGGUGUUUAUAUATT against Ppp3cb | 0.115 (inactive)
GGAGCUCUUCCAGUUGUUUTT against Khk | -1.51 (inactive)
GCAUUGUGCUCAAAUCUGCTT against C1qtnf7 | -0.168 (inactive)
GGACACAUGGAAGAGGAUUTT against Rnf139 | 0.513 (inactive)
GCAUGGUAUUAGAUGAUGATT against Nexn | -1.69 (inactive)
GGGUUACCAGACUAACAAATT against Stfa3 | 0.763 (inactive)
CGAAACUCCCAUUGUUAAUTT against Zfp521 | 1.29 (inactive)
GGAACAACGGAAAAGCGAGTT against Ankrd1 | 1.25 (inactive)
GGUCCAUCAGGAAAAUCAATT against Obox6 | 0.0445 (inactive)
GCCUUUGUGAGGAUUAAACTT against Fam83f | -0.000611 (inactive)
GGCCACUGACCAUGAAGAATT against Gata2 | -0.289 (inactive)

Sequence | z-score
GCCUUUUCCCGUCUGGAGATT against Glis1 | 0.122 (inactive)
CCACUAAUAGUCGUAGAAUTT against Dand5 | 0.535 (inactive)
GGACAGUUCGUGUUUGGUUTT against Wdfy2 | 0.0956 (inactive)
GCAAUCUGUCCUUCUGUGATT against Olfr1133 | -0.818 (inactive)
GGGACAAGUGGUUGAAACCTT against Prmt8 | -2.01 (active)
GGAAAGUGGACACCUUCCATT against Vezt | 1.2 (inactive)
GGUGACAAAAAGUCAAAGATT against Dis3l2 | -0.542 (inactive)
GGUUUGCAAUAAUUUUCCCTT against Cyp2c66 | -0.0991 (inactive)
GGUCAUUGGCACCAACAAGTT against Tgfbi | -0.722 (inactive)
GGUCCAAUUUUAUAACAGUTT against Dmtf1 | 0.359 (inactive)
CCAGUGCAGGACCUCAUUUTT against Sod1 | -2.06 (active)
CGUGGGCUCUGUUGACAUUTT against Olfr492 | 0.869 (inactive)
CGAAGAGAGCUGCAUUAAATT against BC049715 | -1.37 (inactive)
GGACAUUUUUGUCUCUAAATT against Pacc1 | 0.167 (inactive)
CCUGCUGGGAUUUAUUCAATT against Pmvk | 2.52 (active)
GCCUGGUACAGAACCAGUATT against Ntsr2 | 0.547 (inactive)
CCUUCAUUGGUUAGCAUGUTT against Rbl2 | -0.424 (inactive)
GGCAUCAAGUCCAUUUUUGTT against Slc12a4 | 0.108 (inactive)
GGAAAUUCACACAGAUGAATT against Mtmr12 | -1.27 (inactive)
